# Active and inactive are the calls of the source.
# What was measured:
# [1] = tested on: PRMT1 (protein arginine N-methyltransferase 1); assay: PRMT1 binders on small-molecule microarrays, primary screen, biochemical, small-molecule microarray, 635 nm fluorescence (AID 1088); details: small-molecule microarray binding, higher = more signal;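 note: binding of Prmt1 protein to compounds spotted on small-molecule microarray slides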
# [2] = yeast growth modulation, basal conditions, primary screen, YJM789 clinical isolate, OD600, 24 h (AID 1089);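 note: growth of clinical yeast isolate S. cerevisiae YJM 789 seeded 1000 cells per well; test concentration not given here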; details: S. cerevisiae YJM789 growth, higher = more signal, called active from +8 up or from −8 down
# [3] = fission yeast growth modulation, primary screen, strain 972, OD600, 24 h, no modulator (AID 1090);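 note: basal condition with compound alone and no growth modifier present; test concentration not given here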; details: S. pombe 972 growth, higher = more signal, called active from +8 up or from −8 down
# [4] = S. cerevisiae growth modulation with rapamycin, primary screen, strain BY4716, OD600, 96 h (AID 1091); details: higher = more signal, called active from +8 up or from −8 down; note: test concentration not given here
# [5] = biological target: Torsin-1A-interacting protein 2 (Homo sapiens) (UniProt Q8NFQ8); assay: LULL1 binders on small-molecule microarray, primary screen, cell lysate, human LULL1 lysate, 635/667 nm fluorescence (AID 1092); details: hLULL1 lysate binding, 635 nm fluorescence, higher = more signal;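 note: probe is lysate of COS7 cells overexpressing human LULL1; score merges per-feature 667 nm fluorescence with signal-to-noise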
# [6] = E. coli growth modulation, two-sided OD650, primary screen, E. coli filamentation project, strain DRC41, 24 h (AID 1093); details: OD650, 24 h, higher = more signal, called active from +8 up or from −8 down;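 note: MC1000 strain lacking acrAB efflux and sulA so SOS filamentation is blocked; test concentration not given here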
# [7] = small-molecule microarray binders of probe aLefty2, primary screen, biochemical, biotinylated probe, 635/667 nm fluorescence (AID 1094); details: higher = more signal;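 note: score merges spot fluorescence near 667 nm with spot signal-to-noise ratio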
# [8] = tested on: Noggin (protein binding on small-molecule microarray); assay: Noggin binders on small-molecule microarray, primary screen, biochemical, 635/667 nm fluorescence (AID 1095); details: 635 nm fluorescence, higher = more signal;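 note: score merges 667 nm feature fluorescence with signal to noise over triplicate slides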
# [9] = biological target: Neurogenic locus notch homolog protein 3 (Homo sapiens) (UniProt Q9UM47); assay: NOTCH3 binders on small-molecule microarray, primary screen, biochemical, 635/667 nm fluorescence (AID 1096); details: NOTCH3 binding, 635 nm fluorescence, higher = more signal
# [10] = small-molecule microarray binders of probe aEGFR, primary screen, biochemical, biotinylated probe, 635/667 nm fluorescence (AID 1097); details: higher = more signal;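 note: probe is a biotinylated anti-EGFR antibody binding compounds printed on slides; score combines fluorescence near 667 nm and signal to noise of each spot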
# [11] = tested on: Plasmodium falciparum Sir2 (PF13_0152, Sir2A); assay: pfSir2 binders on small-molecule microarrays, primary screen, biochemical, small-molecule microarray, 635 nm fluorescence (AID 1098); details: small-molecule microarray binding, fluorescence 635 nm; higher = more signal;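 note: score merges spot fluorescence intensity with its signal-to-noise ratio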
# [12] = small-molecule microarray binders of probe aDKK1, primary screen, biochemical, biotinylated probe, 635/667 nm fluorescence (AID 1099); details: higher = more signal;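 note: score merges 667nm spot fluorescence with signal to noise across triplicate slides; reference of the scale not given here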
# [13] = small-molecule microarray binders of probe aCHRDL2, primary screen, biochemical, biotinylated probe, 635/667 nm fluorescence (AID 1100); details: higher = more signal
# [14] = splicing luciferase reporter signal modulators, primary screen, spliceosome inhibition project, cell-based, HEK293, splice +/- reporter (AID 1101); details: luminescence, 24 h, higher = more signal, called active from +8 up or from −8 down;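 note: HEK293 cells carrying a splicing-competent luciferase reporter gene; test concentration not given here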
# [15] = biological target: Fibroblast growth factor 10 (Homo sapiens) (UniProt O15520); assay: FGF10 binders on small-molecule microarrays, primary screen, biochemical, small-molecule microarray, 635 nm fluorescence (AID 1102); details: FGF10 binding, fluorescence 635 nm, higher = more signal
# [16] = tested on: glycogen synthase kinase-3 (GSK3A per assay name; protocol says GSK3B); assay: GSK3 binders on small-molecule microarrays, primary screen, biochemical, small-molecule microarray, 635 nm fluorescence, GSK3A (AID 1103); details: small-molecule microarray binding, fluorescence 635 nm; higher = more signal; note: the record names both GSK3A and GSK3B
# [17] = biological target: Epidermal growth factor receptor (Homo sapiens) (UniProt P00533); assay: EGFR binders on small-molecule microarrays, primary screen, biochemical, small-molecule microarray, 635 nm fluorescence (AID 1104); details: EGFR binding, higher = more signal;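 note: score merges 667 nm emission intensity with spot signal to noise over triplicate slides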
# [18] = biological target: Follistatin-related protein 3 (Homo sapiens) (UniProt O95633); assay: FSTL3 binders on small-molecule microarrays, primary screen, biochemical, small-molecule microarray, 635 nm fluorescence (AID 1105); details: FSTL3 binding, higher = more signal;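 note: score merges emission near 667 nm and signal to noise per printed spot across three slides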
# [19] = biological target: Dickkopf-related protein 1 (Homo sapiens) (UniProt O94907); assay: DKK1 binders on small-molecule microarrays, primary screen, biochemical, small-molecule microarray, 635 nm fluorescence scan (AID 1106); details: DKK1 binding, higher = more signal;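 note: score merges emission near 667 nm with signal to noise over three replicate slides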
# [20] = tested on: Inhibin beta A chain (activin A); assay: INHBA (activin A) binders on microarrays, primary screen, biochemical, small-molecule microarray, 635 nm fluorescence scan (AID 1107); details: small-molecule microarray binding, higher = more signal;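 note: mouse activin A protein probed at 4.33 µg/mL on printed slides; score merges bound-protein fluorescence near 667 nm with spot signal-to-noise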
# Epidermal growth factor receptor (Homo sapiens), sequence (P00533 whole entry, looked up): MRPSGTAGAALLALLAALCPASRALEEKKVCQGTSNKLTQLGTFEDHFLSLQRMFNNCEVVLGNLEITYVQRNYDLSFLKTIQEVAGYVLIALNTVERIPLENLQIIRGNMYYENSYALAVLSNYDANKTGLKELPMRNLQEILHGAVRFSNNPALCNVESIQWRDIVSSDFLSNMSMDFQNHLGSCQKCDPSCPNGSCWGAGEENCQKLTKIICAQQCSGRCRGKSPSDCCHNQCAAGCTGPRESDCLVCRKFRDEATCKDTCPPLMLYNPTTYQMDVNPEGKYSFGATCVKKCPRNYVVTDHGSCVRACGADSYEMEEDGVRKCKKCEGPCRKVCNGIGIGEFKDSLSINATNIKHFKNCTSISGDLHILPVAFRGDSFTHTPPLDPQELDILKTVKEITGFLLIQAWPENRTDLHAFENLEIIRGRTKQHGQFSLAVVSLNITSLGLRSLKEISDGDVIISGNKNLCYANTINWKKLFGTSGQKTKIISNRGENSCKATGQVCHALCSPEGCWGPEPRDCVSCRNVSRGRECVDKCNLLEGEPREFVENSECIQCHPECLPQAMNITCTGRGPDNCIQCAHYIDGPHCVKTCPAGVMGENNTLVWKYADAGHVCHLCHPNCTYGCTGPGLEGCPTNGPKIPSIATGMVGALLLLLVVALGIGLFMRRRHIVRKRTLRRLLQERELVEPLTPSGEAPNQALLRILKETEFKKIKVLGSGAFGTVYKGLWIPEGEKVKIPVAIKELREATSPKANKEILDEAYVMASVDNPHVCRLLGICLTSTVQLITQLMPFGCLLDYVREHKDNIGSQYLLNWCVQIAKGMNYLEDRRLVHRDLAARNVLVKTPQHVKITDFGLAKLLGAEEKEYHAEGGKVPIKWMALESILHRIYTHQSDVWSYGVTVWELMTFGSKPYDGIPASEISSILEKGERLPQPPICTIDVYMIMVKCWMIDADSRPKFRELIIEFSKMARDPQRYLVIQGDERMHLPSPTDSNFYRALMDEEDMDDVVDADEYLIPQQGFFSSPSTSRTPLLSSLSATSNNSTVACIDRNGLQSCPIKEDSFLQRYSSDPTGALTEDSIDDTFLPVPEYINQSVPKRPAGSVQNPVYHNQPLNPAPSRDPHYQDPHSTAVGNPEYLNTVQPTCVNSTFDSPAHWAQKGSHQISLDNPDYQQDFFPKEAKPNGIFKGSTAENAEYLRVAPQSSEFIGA
# Dickkopf-related protein 1 (Homo sapiens), sequence (O94907 whole entry, looked up): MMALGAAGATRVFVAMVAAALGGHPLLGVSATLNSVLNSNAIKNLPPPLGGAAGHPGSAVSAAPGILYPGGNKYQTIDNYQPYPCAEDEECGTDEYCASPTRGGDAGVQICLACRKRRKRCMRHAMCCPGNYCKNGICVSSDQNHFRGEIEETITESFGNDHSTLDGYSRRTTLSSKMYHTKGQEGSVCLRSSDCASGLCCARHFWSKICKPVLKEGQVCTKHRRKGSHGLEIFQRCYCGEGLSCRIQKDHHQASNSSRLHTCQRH
# Fibroblast growth factor 10 (Homo sapiens), sequence (O15520 whole entry, looked up): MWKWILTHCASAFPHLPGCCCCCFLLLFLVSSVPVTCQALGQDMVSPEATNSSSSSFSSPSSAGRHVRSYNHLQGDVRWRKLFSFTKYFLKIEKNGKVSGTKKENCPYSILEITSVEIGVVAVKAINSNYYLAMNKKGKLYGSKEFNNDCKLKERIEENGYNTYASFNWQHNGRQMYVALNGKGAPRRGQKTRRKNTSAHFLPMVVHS
# Follistatin-related protein 3 (Homo sapiens), sequence (O95633 whole entry, looked up): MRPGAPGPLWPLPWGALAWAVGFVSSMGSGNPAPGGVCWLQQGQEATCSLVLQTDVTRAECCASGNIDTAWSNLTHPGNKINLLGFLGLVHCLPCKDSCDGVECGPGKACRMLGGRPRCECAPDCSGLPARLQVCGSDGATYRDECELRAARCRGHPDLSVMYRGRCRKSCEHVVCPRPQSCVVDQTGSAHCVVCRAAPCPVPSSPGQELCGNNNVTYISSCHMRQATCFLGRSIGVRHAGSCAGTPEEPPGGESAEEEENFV
# Neurogenic locus notch homolog protein 3 (Homo sapiens), sequence (Q9UM47 whole entry, looked up): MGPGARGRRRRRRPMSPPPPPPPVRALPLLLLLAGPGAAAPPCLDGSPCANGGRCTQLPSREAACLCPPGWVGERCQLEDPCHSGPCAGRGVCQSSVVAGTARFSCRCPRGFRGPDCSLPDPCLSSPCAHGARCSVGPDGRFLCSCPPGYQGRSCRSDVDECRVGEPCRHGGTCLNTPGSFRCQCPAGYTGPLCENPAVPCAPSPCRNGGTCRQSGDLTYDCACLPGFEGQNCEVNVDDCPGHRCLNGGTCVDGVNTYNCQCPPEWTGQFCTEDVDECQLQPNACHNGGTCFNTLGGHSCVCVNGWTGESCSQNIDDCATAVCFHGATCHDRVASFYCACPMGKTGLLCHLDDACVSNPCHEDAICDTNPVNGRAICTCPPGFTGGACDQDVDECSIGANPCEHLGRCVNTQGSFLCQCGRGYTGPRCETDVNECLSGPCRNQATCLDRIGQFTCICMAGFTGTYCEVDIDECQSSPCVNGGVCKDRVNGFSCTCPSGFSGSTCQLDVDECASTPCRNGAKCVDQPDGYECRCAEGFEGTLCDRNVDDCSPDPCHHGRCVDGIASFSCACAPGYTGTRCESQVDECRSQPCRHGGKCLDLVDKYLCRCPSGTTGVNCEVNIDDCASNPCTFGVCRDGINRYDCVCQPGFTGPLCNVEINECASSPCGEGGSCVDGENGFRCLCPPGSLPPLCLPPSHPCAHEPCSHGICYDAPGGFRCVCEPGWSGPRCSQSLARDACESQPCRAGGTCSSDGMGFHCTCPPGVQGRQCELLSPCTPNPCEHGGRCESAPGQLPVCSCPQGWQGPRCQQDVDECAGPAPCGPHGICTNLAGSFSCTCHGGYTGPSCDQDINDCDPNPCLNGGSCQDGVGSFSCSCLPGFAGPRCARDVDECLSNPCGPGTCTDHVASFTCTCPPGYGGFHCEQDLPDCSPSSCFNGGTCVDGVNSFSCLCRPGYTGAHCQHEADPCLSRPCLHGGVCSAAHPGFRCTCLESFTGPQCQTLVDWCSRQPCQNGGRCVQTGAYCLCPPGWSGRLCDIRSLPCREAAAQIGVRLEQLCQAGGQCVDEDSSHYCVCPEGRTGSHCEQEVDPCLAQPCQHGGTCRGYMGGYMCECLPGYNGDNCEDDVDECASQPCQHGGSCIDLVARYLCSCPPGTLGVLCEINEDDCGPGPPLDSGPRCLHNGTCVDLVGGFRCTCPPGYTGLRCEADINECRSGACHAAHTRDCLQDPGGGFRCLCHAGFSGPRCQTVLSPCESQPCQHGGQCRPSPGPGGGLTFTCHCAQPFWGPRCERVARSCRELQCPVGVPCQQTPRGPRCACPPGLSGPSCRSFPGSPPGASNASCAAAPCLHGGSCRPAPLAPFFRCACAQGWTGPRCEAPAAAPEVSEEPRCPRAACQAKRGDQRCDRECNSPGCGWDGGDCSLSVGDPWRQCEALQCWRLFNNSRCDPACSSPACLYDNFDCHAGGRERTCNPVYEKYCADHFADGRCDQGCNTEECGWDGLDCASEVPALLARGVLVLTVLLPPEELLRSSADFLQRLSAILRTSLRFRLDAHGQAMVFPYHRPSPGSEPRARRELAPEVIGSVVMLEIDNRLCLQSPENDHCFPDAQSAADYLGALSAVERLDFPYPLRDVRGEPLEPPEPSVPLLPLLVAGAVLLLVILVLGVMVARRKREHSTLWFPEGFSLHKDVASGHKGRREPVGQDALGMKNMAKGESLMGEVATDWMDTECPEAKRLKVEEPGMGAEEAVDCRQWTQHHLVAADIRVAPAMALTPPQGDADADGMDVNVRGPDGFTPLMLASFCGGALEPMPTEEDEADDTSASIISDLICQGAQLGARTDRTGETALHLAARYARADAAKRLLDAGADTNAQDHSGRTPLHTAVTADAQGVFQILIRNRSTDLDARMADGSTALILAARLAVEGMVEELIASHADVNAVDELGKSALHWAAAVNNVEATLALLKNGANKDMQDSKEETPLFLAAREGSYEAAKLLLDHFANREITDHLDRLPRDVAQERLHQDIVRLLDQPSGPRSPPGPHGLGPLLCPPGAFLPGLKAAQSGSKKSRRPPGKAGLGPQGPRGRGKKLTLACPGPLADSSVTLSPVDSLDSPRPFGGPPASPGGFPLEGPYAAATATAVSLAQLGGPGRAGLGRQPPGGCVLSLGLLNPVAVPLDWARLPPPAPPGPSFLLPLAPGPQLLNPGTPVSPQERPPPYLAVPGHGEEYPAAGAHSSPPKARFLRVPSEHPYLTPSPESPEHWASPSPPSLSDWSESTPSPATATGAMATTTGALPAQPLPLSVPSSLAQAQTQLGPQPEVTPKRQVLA
# Torsin-1A-interacting protein 2 (Homo sapiens), sequence (Q8NFQ8 whole entry, looked up): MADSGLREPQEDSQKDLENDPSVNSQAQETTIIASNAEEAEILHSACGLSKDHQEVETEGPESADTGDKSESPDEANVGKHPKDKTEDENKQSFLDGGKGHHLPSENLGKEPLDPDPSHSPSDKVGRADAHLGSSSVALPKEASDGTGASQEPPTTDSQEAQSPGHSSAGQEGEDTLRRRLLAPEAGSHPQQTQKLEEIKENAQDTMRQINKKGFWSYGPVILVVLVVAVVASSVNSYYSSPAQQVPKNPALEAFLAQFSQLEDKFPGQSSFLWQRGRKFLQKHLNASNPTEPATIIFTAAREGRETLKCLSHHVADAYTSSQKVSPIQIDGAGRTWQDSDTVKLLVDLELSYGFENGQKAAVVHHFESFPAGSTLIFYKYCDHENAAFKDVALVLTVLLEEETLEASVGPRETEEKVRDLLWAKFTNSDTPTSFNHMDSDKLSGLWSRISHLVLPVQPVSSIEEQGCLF
Compound,composite z-score [1],z-score [2],z-score [3],z-score [4],composite z-score [5],z-score [6],composite z-score [7],composite z-score [8],composite z-score [9],composite z-score [10],composite z-score [11],composite z-score [12],composite z-score [13],z-score [14],composite z-score [15],composite z-score [16],composite z-score [17],composite z-score [18],composite z-score [19],composite z-score [20]
C=C(CCCC)/C(=C/C[C@H](OC(C)=O)c1cccc(OCCO)c1)c1cc(C(=O)OC)ccc1OC,0.326,0.117 (inactive),-0.602 (inactive),-0.894 (inactive),0.628,1.01 (inactive),-0.101,1.04,0.195,-0.154,0.286,-0.197,-0.096,-0.325 (inactive),0.148,-0.157,-0.842,-0.574,-0.344,0.518
CCC[C@@H]1[C@@H](Sc2ccccc2)[C@@H](C(=O)O)[C@H](c2ccc(C)cc2)N1S(=O)(=O)c1ccc(C)cc1,1.56,-0.994 (inactive),0.674 (inactive),-0.698 (inactive),3.45,-0.131 (inactive),0.114,1.05,1.04,0.129,1.05,0.505,0.284,-0.114 (inactive),1.25,1.36,0.163,1.34,0.188,0.267
O=C1OCCC=C[C@H]2OC34C=CCN(CCN5CCOCC5)C(=O)[C@H]3N(CCCO)C(=O)[C@@H]4C12 (stereo not given in full),0.0132,-0.728 (inactive),-1.14 (inactive),0.229 (inactive),2.98,0.922 (inactive),-0.257,-0.293,0.329,-0.166,1.41,-0.242,0.119,-1.12 (inactive),-0.272,-0.869,-0.938,-0.549,-0.0385,0.564
CCN(CC)c1ccc(N2CC=CC34O[C@@H]5C=CCOC(=O)[C@@H]5[C@H]3C(=O)N(CCCO)[C@@H]4C2=O)cc1 (stereo not given in full),0.586,-0.6 (inactive),-0.197 (inactive),-0.298 (inactive),1.57,1.6 (inactive),-0.139,-0.927,-0.453,-0.188,0.481,-0.464,0.0573,-1.6 (inactive),-0.946,-1.11,-0.853,-0.69,-0.901,1.65
Cc1c(NC(=O)/C(C#N)=C/c2ccc(Cl)cc2)c(=O)n(-c2ccccc2)n1C,0.505,-1.53 (inactive),-1.57 (inactive),-0.311 (inactive),1.55,-0.155 (inactive),-0.0657,0.532,0.992,-0.153,0.878,-0.115,0.1,-0.0648 (inactive),0.938,0.0624,0.324,0.371,0.101,0.311
COC(=O)Cn1c(C(=O)N(C)C)cc2c1C[C@H]1CN(C(=O)c3ccccc3)[C@@](Cc3ccc(OC)cc3)(C(=O)OC)[C@@H]21,0.995,0.211 (inactive),0.833 (inactive),0.493 (inactive),3.7,-0.692 (inactive),0.134,0.471,1.11,-0.0476,1.39,0.311,0.635,-4.19 (inactive),1.13,-0.196,0.0287,0.36,-0.165,0.421
C=C(COC)/C(=C/C[C@@H](OC(C)=O)c1ccccc1OCCO)c1cc(C(=O)OC)ccc1OC,1.37,1.16 (inactive),-0.145 (inactive),-0.167 (inactive),1.67,0.174 (inactive),-0.0873,0.0363,0.455,-0.0141,1.01,-0.0445,0.012,0.846 (inactive),1.23,-0.208,-0.676,-0.0333,-0.343,0.416
O=C1O[C@@H](c2ccccc2)[C@@H](c2ccccc2)N2[C@@H](c3ccc(OCCO)cc3)[C@]3(C(=O)Nc4ccc(C#CCCO)cc43)[C@@H](C(=O)Nc3nc4ccccc4s3)[C@H]12,1.5,1.32 (inactive),0.415 (inactive),1.72 (inactive),3.06,2.55 (inactive),-0.0826,0.677,1.06,-0.0531,1.08,0.49,0.683,-0.288 (inactive),0.975,1.29,0.367,1.08,0.0321,0.655
COc1cc2c(cc1O)C(C1CC1)N(Cc1ccc([N+](=O)[O-])o1)CC2 (stereo not given),0.287,-0.123 (inactive),-3.53 (inactive),-2.16 (inactive),1.85,-1.16 (inactive),-0.0046,-0.2,0.903,-0.0734,1.53,0.158,0.391,-0.28 (inactive),0.839,0.812,0.117,0.228,-0.327,0.822
N#Cc1ccc(C(O)C2C=CC3C(=O)N(c4ccccc4)C(=O)C3N2Nc2ccc([N+](=O)[O-])cc2)cc1 (stereo not given),1.51,-0.107 (inactive),0.602 (inactive),2.45 (inactive),3.13,-0.684 (inactive),0.0913,-0.463,1.09,0.0522,1.37,0.904,1.16,0.448 (inactive),0.395,1.09,-0.175,0.516,-0.274,0.958
COc1cc2c(cc1O)C(c1ccc(CN3CCCC3)cc1)N(Cc1cccc(OC(F)(F)F)c1)CC2 (stereo not given),0.996,-26.1 (active),-20.2 (active),-3.95 (inactive),3.04,-6.17 (inactive),0.045,0.0433,0.499,0.213,1.02,0.422,0.414,-2.59 (inactive),0.15,0.213,0.576,0.81,0.36,1.44
O=C1N(Cc2ccccc2)c2ccccc2[C@H]2OC(c3ccc(OCCCO)cc3)=N[C@@]12Cc1ccccc1,1.54,-0.915 (inactive),-0.469 (inactive),6.52 (inactive),2.58,-0.905 (inactive),-0.0058,1.54,1.1,-0.0525,1.53,0.655,0.794,-0.385 (inactive),1.16,1.29,0.279,0.582,0.194,0.925
C=CC(CO)NC(=O)OCC1c2ccccc2-c2ccccc21 (stereo not given),-0.341,-1.2 (inactive),-0.0715 (inactive),-0.29 (inactive),-0.652,-0.77 (inactive),-0.145,0.497,0.493,-0.0192,0.193,-0.291,-0.475,0.406 (inactive),0.324,0.365,0.674,0.608,0.554,0.26
N[C@@H](Cc1ccccc1)Cn1cc(C2(O)CCCCC2)nn1,-0.235,-0.692 (inactive),-0.16 (inactive),-0.522 (inactive),0.205,-1.15 (inactive),-0.128,0.112,0.293,-0.14,-0.431,-0.149,0.174,0.242 (inactive),-0.493,-0.507,0.0669,-0.133,-0.0564,-0.239
CCOC(=O)C1=CC[C@@H](c2ccccc2Cl)N(S(=O)(=O)c2ccc(C)cc2)[C@H]1c1cccc(OC)c1,0.336,0.318 (inactive),0.957 (inactive),2.88 (inactive),1.84,-1.08 (inactive),-0.186,-0.0339,0.506,-0.125,0.662,-0.0972,-0.335,0.751 (inactive),0.331,0.269,-0.055,0.536,-0.237,0.406
CC(C)C[C@H]1NC(=O)[C@@H](C)NC(=O)[C@@]23C(=O)N[C@@H](Cc4ccccc4)C2[C@H](C)[C@@]2(C)O[C@H]2C3/C=C/C/C=C\CNC1=O (stereo not given in full),0.938,-0.904 (inactive),-0.721 (inactive),-0.651 (inactive),1.28,-0.64 (inactive),-0.221,0.407,0.596,-0.0615,1.13,-0.334,-0.585,-0.0326 (inactive),0.509,-0.164,0.634,0.638,0.389,1.29
Cc1ccc(S[C@]2(C(=O)NCCN3CCOCC3)CC(=O)N(C3CCCCC3)[C@@H]2c2ccc(CO)cc2I)cc1,1.53,-0.376 (inactive),0.174 (inactive),1.28 (inactive),3.23,-0.385 (inactive),-0.0512,0.824,1.07,-0.313,0.567,-0.69,-0.13,-0.341 (inactive),1.29,1.19,0.0803,1.19,-0.0675,0.714
COCCOC(=O)N1C(=O)[C@@]2(c3cc(C#CCCO)ccc31)[C@H](c1ccccc1OCCO)N1[C@H](c3ccccc3)[C@H](c3ccccc3)OC(=O)[C@H]1[C@@H]2C(=O)N1CCc2cc(OC)c(OC)cc2C1,1.54,1.88 (inactive),0.763 (inactive),3 (inactive),2.93,1.26 (inactive),-0.0616,1.26,1.12,0.0384,1.12,0.161,0.395,-0.221 (inactive),1.34,1.28,0.529,1.39,0.421,0.504
CCOC(=O)C1=CC[C@@H](c2ccccc2)N(S(=O)(=O)C[Si](C)(C)C)[C@H]1c1ccccc1,1.08,-0.514 (inactive),0.984 (inactive),0.416 (inactive),2.26,-0.453 (inactive),0.138,0.291,1.09,0.154,1.09,0.319,-0.0475,-1.02 (inactive),0.78,0.651,0.461,1.37,0.405,0.193
